This passage reports z-score results from PubChem BioAssay.

Experiment [1] in a line: compound effects on lung adenocarcinoma cell viability – A549, calcein-AM fluorescence, 48 h, basal, profiling panel (AID 1162). To be noted: higher = more signal.
Experiment [2] can be described thus: compound effects on differentiated 3T3-L1 adipocyte viability – cell-based, 3T3-L1 adipocytes, calcein-AM fluorescence, 48 h, basal, profiling panel (AID 1163). To be noted: 3T3-L1 adipocytes viability, higher = more signal.
The nature of experiment [3]: compound effects on hepatocellular carcinoma cell viability – HepG2, calcein-AM fluorescence, 48 h, basal, profiling panel (AID 1164). To be noted: higher = more signal.
Experiment [4] is described as follows: compound effects on multiple myeloma cell viability – MM1S, calcein-AM fluorescence, 48 h, basal, profiling panel (AID 1165).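 Note: viability of MM1S multiple myeloma cells under basal unstimulated conditions.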 To be noted: higher = more signal.
Experiment [5] is described as follows: calcein-AM signal in unstimulated myeloma cells – cell-based, calcein-AM fluorescence, 48 h, PK04 Diversity Set, profiling panel (AID 1166).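 Note: cells grown under basal conditions without added stimulus.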 The note with it: RPMI8226 myeloma viability, higher = more signal.
Experiment [6] is described as follows: JC-1 mitochondrial signal, unstimulated HepG2 cells – cell-based, JC-1 fluorescence, 24 h, 100 nL compound, profiling panel (AID 1167). To be noted: HepG2 mitochondrial potential, higher = more signal.
The nature of experiment [7]: JC-1 mitochondrial signal, unstimulated adipocytes – cell-based, JC-1 fluorescence, 3T3-L1 adipocytes, 24 h, 100 nL compound, profiling panel (AID 1168). The note with it: JC-1 mitochondrial fluorescence, higher = more signal, called active from +8 up or from −8 down.
Experiment [8] in a line: JC-1 mitochondrial signal, unstimulated myeloma cells – cell-based, JC-1 fluorescence, RPMI8226, 24 h, 100 nL compound, profiling panel (AID 1169). The note with it: JC-1 mitochondrial potential fluorescence, higher = more signal.
Experiment [9] in a line: JC-1 mitochondrial signal, unstimulated MM1S myeloma – cell-based, JC-1 fluorescence, 24 h, 100 nL compound, profiling panel (AID 1170). To be noted: MM1S mitochondrial potential, higher = more signal.
Experiment [10] is described as follows: resazurin metabolic signal in A549 cells – cell-based, resazurin fluorescence, 24 h, PK04 Diversity Set, profiling panel (AID 1171). The note with it: A549 viability, higher = more signal, called active from +8 up or from −8 down. For orientation: Resazurin is reduced to fluorescent resorufin, in cell work by metabolically active cells.

The source made the active and inactive calls.
Note: test concentration not given here.

Consider `COc1ccc([Si](C)(C)[C@@H]2[C@@H](CC(=O)N(CCO)Cc3ccccc3)O[C@]3(C(=O)N(Cc4cccc(I)c4)c4ccccc43)[C@H]2C)cc1`, for which the z-score in experiment [1] is -1.09; in experiment [2] it was 1.05; in [3], -1.59; in experiment [4], -2.55; in [5], -4.25; in experiment [6] it was 0.198. The z-score in experiment [7] was 1.5 (inactive); in experiment [8], -1.2; in experiment [9] it was -1.68; in [10], -2.97 (inactive).

On to `CO[C@H]1O[C@H](CO)[C@@H](OC(=O)Nc2cccc(F)c2)[C@H](OC(=O)c2cc3ccccc3[nH]2)[C@H]1OC(=O)c1cc2ccccc2[nH]1`, for which the z-score in [1] was 1.16; in [2], 0.437; in experiment [3], 0.387; in experiment [4], 0.0134; in experiment [5], 0.804; in [6] it was -1.56. In addition, the z-score in [7] was 2.42 (inactive); in experiment [8], -0.397; in experiment [9], -0.415; in experiment [10] it was -2.49 (inactive).

`C=CCNC(=O)[C@@H]1[C@H]2C(=O)O[C@H](c3ccccc3)[C@H](c3ccccc3)N2[C@H](c2ccc(OCCO)cc2)[C@@]12C(=O)Nc1ccc(C#CC3=CCCCC3)cc12`: the z-score is -1.25 in experiment [1]; 0.73 in experiment [2]; -1.18 in experiment [3]; -2.12 in experiment [4]; -2.66 in [5]; -1.11 in experiment [6]. Besides, the z-score is -0.194 (inactive) in experiment [7], -1.19 in [8], -1.24 in experiment [9] and -1.49 (inactive) in experiment [10].

`CN1C(=O)C2C=CC(C(O)COCc3ccccc3)N(Nc3ccc([N+](=O)[O-])cc3[N+](=O)[O-])C2C1=O` (stereo not given): the z-score in experiment [1] is 1.02; in [2], -0.611; in experiment [3] it was -0.832; in [4], -1.38; in [5] it was -0.988; in [6] it was -0.681. Besides, the z-score in experiment [7] was -0.985 (inactive); in experiment [8], -0.141; in experiment [9], -0.815; in experiment [10], -0.583 (inactive).

For `CCCCC(=C=CC[C@@H](O)c1ccccc1OCCO)C[C@@H](O)c1ccccn1`, the z-score in experiment [1] was -0.158; in experiment [2], -0.48; in experiment [3], 0.242; in experiment [4], -0.35; in experiment [5], -0.84; in experiment [6], -0.16. Further, the z-score in experiment [7] was 0.341 (inactive); in experiment [8], 0.495; in [9] it was -0.179; in experiment [10], 0.756 (inactive).

Turning to `COc1ccc([Si](C)(C)[C@H]2[C@H](CC(=O)N3CCC[C@H]3CO)O[C@@]3(C(=O)N(C)c4c(Br)cc(C)cc43)[C@@H]2C)cc1`, the z-score in [1] is 0.709; in [2], -0.333; in experiment [3], -0.232; in experiment [4] it was 0.0328; in experiment [5], -0.63; in experiment [6] it was 0.604. Besides, the z-score was 0.123 (inactive) in [7], -0.126 in experiment [8], -0.468 in experiment [9] and 0.809 (inactive) in experiment [10].

As to `COC(=O)[C@@]1(Cc2ccc(F)cc2)[C@@H]2C(=CC(=O)[C@H]2CC(=O)C(=O)N2CCCC2)CN1C(=O)c1ccccc1`, the z-score in experiment [1] is -1.77; in experiment [2], 1.16; in experiment [3], -1.32; in experiment [4], -2.6; in experiment [5], -4.29; in experiment [6], 3.9. Besides, the z-score in experiment [7] was -0.568 (inactive); in experiment [8], -0.686; in experiment [9] it was -2.82; in [10], -1.97 (inactive).

Regarding `COC(=O)[C@H](Cc1ccccc1)N1CC(C)(OC)O[C@@H](Cc2ccccc2)[C@H]1/C=C/C1CC1` (stereo not given in full), the z-score in [1] is -0.572; in experiment [2], -0.317; in experiment [3] it was 0.299; in [4], 0.391; in experiment [5], -0.304; in experiment [6] it was 0.208. Also, the z-score was -0.394 (inactive) in experiment [7], 0.28 in experiment [8], -0.521 in [9] and 0.379 (inactive) in experiment [10].

Take `C=CCNC(=O)[C@@H]1[C@H]2C(=O)O[C@H](c3ccccc3)[C@H](c3ccccc3)N2[C@H](c2ccc(OCCO)cc2)[C@@]12C(=O)N(C(=O)OCCOC)c1ccccc12`: the z-score in experiment [1] is -0.514; in experiment [2], 0.484; in experiment [3], 0.332; in [4], 0.374; in experiment [5], -0.562; in experiment [6], 2.15. Also, the z-score in experiment [7] was 0.89 (inactive); in [8] it was -1.05; in experiment [9] it was 0.332; in experiment [10] it was -0.0659 (inactive).

Turning to `COC(=O)[C@]1(Cc2ccccc2N=[N+]=[N-])N=C(c2ccc(OCCCO)cc2)O[C@@H]1c1ccccc1CN=[N+]=[N-]`, the z-score in experiment [1] is -3.36; in experiment [2] it was -0.677; in experiment [3], -5.59; in [4], -3.59; in experiment [5], -3.98; in [6] it was -1.76. Further, the z-score in experiment [7] is -1.07 (inactive); in [8], -1.16; in experiment [9] it was -2.61; in [10], -2.26 (inactive).

As for `CC1(C)OB(/C=C\CC(OC(=O)c2ccncc2)c2ccccc2)OC1(C)C` (stereo not given), the z-score in experiment [1] is -0.0116; in experiment [2] it was 0.282; in experiment [3] it was -0.691; in experiment [4], -0.475; in [5], -1.45; in experiment [6] it was -1.27. Also, the z-score is -0.928 (inactive) in experiment [7], -0.194 in [8], 0.343 in [9] and 0.0383 (inactive) in experiment [10].

As for `C[C@@]1([C@@H](NS(=O)(=O)c2cccc3cccnc23)c2ccc(-c3ccccc3)cc2)C[C@H]1C1CCCCC1`, the z-score in experiment [1] is -1; in experiment [2], -0.516; in [3], -1.04; in [4], -1.28; in experiment [5], -1.08; in experiment [6] it was -1.46. Also, the z-score in experiment [7] is -0.399 (inactive); in experiment [8], 0.698; in experiment [9] it was -1.72; in [10] it was -0.892 (inactive).

For the compound `COc1cc2c(cc1O)C(C)N(Cc1sc3ccccc3c1Cl)CC2` (stereo not given), the z-score is 0.0824 in [1]; -0.0046 in [2]; -0.0238 in experiment [3]; 0.141 in [4]; 0.624 in experiment [5]; -1.08 in experiment [6]. The z-score is -0.632 (inactive) in experiment [7], 0.838 in [8], -0.995 in [9] and -0.205 (inactive) in experiment [10].

For `O=C(NCC(F)(F)F)[C@@H]1c2ccccc2C(=O)N(Cc2cc(C(F)(F)F)cc(C(F)(F)F)c2)[C@H]1c1ccc(CO)cc1`, the z-score in experiment [1] was 0.964; in [2], -0.0843; in experiment [3], 1.42; in experiment [4] it was -0.202; in [5], 1.07; in experiment [6], 1.95. The z-score in experiment [7] was 1.36 (inactive); in experiment [8], 0.801; in experiment [9], -0.626; in [10], 0.651 (inactive).

Take `C=CC[C@]1(C(=O)NCCN2CCOCC2)N=C(c2ccc(OCCCO)cc2)O[C@H]1c1ccccc1`: the z-score was -0.139 in experiment [1]; -0.0761 in experiment [2]; -0.0656 in experiment [3]; -0.736 in experiment [4]; 0.0634 in experiment [5]; -0.607 in experiment [6]. The z-score in experiment [7] was -0.442 (inactive); in [8], -0.176; in experiment [9], -0.255; in experiment [10], 1.63 (inactive).

Regarding `Cc1ccc(S(=O)(=O)N2[C@@H](c3ccccc3)C(C(=O)O)=C[C@H]2C(C)(C)C)cc1`, the z-score in experiment [1] was -0.756; in experiment [2], -0.625; in experiment [3] it was -0.558; in [4] it was 0.611; in experiment [5], -0.711; in experiment [6], -0.747. The z-score is -0.465 (inactive) in experiment [7], -0.369 in experiment [8], -0.953 in experiment [9] and -1.11 (inactive) in experiment [10].
